Results on 98 compounds are retold here after ChEMBL document CHEMBL4513216, “Probing the Open Global Health Chemical Diversity Library for Multistage-Active Starting Points for Next-Generation Antimalarials” (ACS Infect Dis, 2020).

About 8,600 (12%) of roughly 69,000 compounds showed an effect of 50% or more. The full list was thinned out, with strong results kept by preference.

For the assay, the system named is Plasmodium berghei. The assay can be described thus: Screen against P. berghei liver stage (PbLuc), transformed with Luciferase, at 10uM. In kind it is functional, HepG2. As to conditions: tested at 10 uM.
`COc1cnc(C2(O)CCN(C(=O)c3ccncc3)CC2)c(OC)n1`: the INHIBITION came to 37.5%. Under `CCn1cc(NC(=O)NCC(C)O)cn1` (stereo not drawn) stands 13.1%. The figure for `c1cncc(CN2CC[C@H]3O[C@@H](COCC4CC4)CC[C@H]32)c1` is 44.9%; for `OCCN(Cc1ccncc1)CC1(c2ccc(Cl)cc2)CC1` it is 46.2%; for `CS(=O)(=O)c1ccc(C(=O)NCc2nc3cc(F)ccc3[nH]2)cc1` it is 52.2%. For `N#Cc1ccc2c(c1)CN(C(=O)C1CC=CC1)C2c1cnco1` (stereo not drawn), the INHIBITION came to 34.9%. Under `O=C(c1ccc(-c2ccsc2)nc1)N1CCCN(C2CCCCC2)CC1` stands 14.4%; under `N#CCCNC(=O)CN1CC(n2cccn2)C1`, 53%.

Take `Cc1ccc(CN2CC[C@H]3C[C@H](C(=O)N(C)C)O[C@H]3C2)cc1`: the INHIBITION stood at 25.5%.

Consider `CCOC[C@]12COC[C@H]1CN(Cc1cccc(OC)c1)C2`, for which the INHIBITION worked out at 56.7%. The figure for `CCc1ncc2c(n1)CN(C(C)C(=O)Nc1ccc(Cl)cn1)CC2` (stereo not drawn) is 48.2%; for `Cc1cc(NCCCC(F)(F)F)n2nc(C)cc2n1` it is 42.3%. The figure for `CS(=O)(=O)N[C@@H]1COC[C@@H]2CN(Cc3ccoc3)C[C@@H]21` is 15.4%. As for `CCc1cnc(N2C[C@H](OCc3csc(C)n3)[C@H]3COC[C@H]32)nc1`, the INHIBITION is 40.8%. Under `CCS(=O)(=O)NCC(=O)N1CC2(CCCC2)c2c(F)cccc21` stands 62.4%.

Regarding `O[C@H]1CN(Cc2ccnc(N3CCCC3)n2)CC[C@@]12CCCO2`, the INHIBITION was -14.2%. Take `Cn1ncc2c(N3CC(N4CCCCC4)C3)nc(-c3ccncc3)nc21`: the INHIBITION came out at 22.6%. The figure for `O=C1CCN(C(=O)NCc2cccc(Oc3ccccc3)c2)CCN1` is 3.63%; for `COCCNC(=O)c1ccccc1-n1cc(CN)cn1` it is 17.1%. With `COc1ccc(S(=O)(=O)N2CCOC(C)(C(N)=O)C2)cc1` (stereo not drawn), the INHIBITION stood at -2.605%.

Turning to `CN(C1CCCC1)C(C)(C)C(=O)NCCNC(N)=O`, the INHIBITION was 32.2%. As for `CCCNCc1cn(Cc2ccccc2)nc1-c1cccnc1`, the INHIBITION stood at 16.5%.

In the case of `CCC(NC(=O)C(C)(C)C)c1ccccc1C` (stereo not drawn), the INHIBITION was 32.9%.

Regarding `CCn1cc2c(n1)C(COC)CN(Cc1ccoc1)C2` (stereo not drawn), the INHIBITION stood at 58.7%. Under `COCCN1CCCC12CCN(Cc1cccnc1OC)CC2` stands 26%. Under `CC(C)SCc1cccc(NC(=O)NCCc2nnc[nH]2)c1` stands 56.3%. `OCc1c(Cl)ncn1-c1ccc(F)cc1`: the INHIBITION was 52.8%.

Turning to `COCCN(C)Cc1cc(Cl)ccc1OCC(O)CN1CCCCCC1` (stereo not drawn), the INHIBITION turned out to be 25.4%.

As for `O=C(c1cccc(C2CCNC2)c1)N1CCC(N2CCC(O)CC2)CC1` (stereo not drawn), the INHIBITION was 35.1%. The figure for `CCCN1CCc2[nH]cnc2C12CCN(C(=O)Cn1ccnc1C)CC2` is 57%; for `O=C1C[C@@H]2CC[C@H](CN1)N2c1cc(-c2ccccc2F)nc2ccnn12` it is -7.53%. Consider `CC(C)NC(=O)N1CC[C@@H](N(C)C)[C@@H]1Cc1ccccc1`, for which the INHIBITION worked out at 0.804%. The figure for `COc1ccc(C(C#N)NC(=O)Cc2ccc(F)c(F)c2)c(OC)c1` (stereo not drawn) is 17.7%.

As for `COc1cc(CN2CCCCCC2c2cccs2)cc(OC)c1O` (stereo not drawn), the INHIBITION came out at 50.8%. Regarding `Cc1nn(CCO)cc1CN1CCC(C(C)N2CCCC2)CC1` (stereo not drawn), the INHIBITION was found to be 32.5%. The figure for `CCc1nc(C)ncc1C(=O)N1CC(C)CN(C)c2ccccc21` (stereo not drawn) is 57.8%; for `Cc1cnn(CCNCC(=O)NCCOc2ccc(Cl)cc2)c1` it is -0.96%; for `CN(C)c1ccc(C(=O)N2CCCC2c2noc(C3CC3)n2)nn1` (stereo not drawn) it is 3.263%.

Take `Cc1cnc(C)c(N2CCC(C(=O)O)(n3ccc(C(C)(C)C)n3)CC2)n1`: the INHIBITION was 3.84%. The figure for `Cc1c(S(=O)(=O)N2CCOCC2)cc2c(C)cc(=O)n3c2c1CCC3` is 2.45%; for `CCCc1nc(N2CCCN(c3ncccn3)CC2)c2cnn(C)c2n1` it is 30.9%. The figure for `CCS(=O)(=O)N1CCC2(CC1)CN(c1cncnc1)C(=O)CO2` is 14.1%. As to `Cc1nnc(CN(C)CC2CCCN2c2cccnn2)o1` (stereo not drawn), the INHIBITION is 19.5%. The figure for `O=C(NC1CCN(c2ccccc2OC(F)F)C1)c1c[nH]nn1` (stereo not drawn) is -39.7%; for `Cc1nc(NC(=O)C2CCCN(C(N)=O)C2)sc1-c1ccccc1` (stereo not drawn) it is 34.1%. In the case of `CN(C)c1ccc2c(c1)CN(C(=O)c1ccco1)C2c1cnco1` (stereo not drawn), the INHIBITION is given as -0.554%.

Regarding `Cc1ncc(CN2CCC(c3ccnn3C)CC2)n1-c1ccccc1`, the INHIBITION stood at 77.2%. The figure for `c1csc(CN2C[C@@H]3OCCN(CC4CCCO4)[C@@H]3C2)c1` (stereo partly drawn) is -21.5%; for `COc1ccccc1N1CCN(C(=O)CCn2ccnc2C)CC1(C)C` it is 6.31%. The figure for `Fc1ccc(CN2CCC3(CC2)CCN(Cc2nccs2)CC3)cc1` is 42.6%; for `c1ccc(-c2cc(CN3C[C@H]4CC[C@@H](C3)N(CC3CC3)C4)on2)cc1` it is 48.2%.

Consider `Cc1cnc(CN(C)C2CCN(Cc3sc(C)nc3C)C2)o1` (stereo not drawn), for which the INHIBITION is recorded as 21.6%. Under `CCN(CC)C(=O)[C@@H]1C[C@@H](N)CN1c1nc(N2CCCC2)nc(C)c1C` stands 33.4%; under `O=C(CC1CC1)N1CCC2(CCCN(c3ncccn3)C2)CC1`, 52%.

As to `O=C1N(Cc2cccc(F)c2F)CCCC1(O)CNCc1ccccc1` (stereo not drawn), the INHIBITION is given as 40.4%.

For `CC(Nc1ncnc2c1CCNCC2)c1nc2c(s1)CCCC2` (stereo not drawn), the INHIBITION was 1.98%. Under `CCC[C@H]1CN(Cc2ccc(N(C)C)nc2)C[C@@H]1NC(=O)CO` stands 42.1%; under `CC(O)CNC(=O)NCc1cccnc1OC1CCCC1` (stereo not drawn), 22.7%. The figure for `CCC(C(=O)NC)N(c1cccc(C)c1)S(C)(=O)=O` (stereo not drawn) is 0.547%; for `CN(Cc1ccco1)C(=O)c1cccc(N2CCCC2=O)c1` it is -27.9%; for `CCn1ccnc1CN(C)c1cc(OC)ncn1` it is 58.2%.

Consider `Cn1cccc1C(CNC(=O)c1ccc(F)cc1F)N1CCCCCC1` (stereo not drawn), for which the INHIBITION is recorded as 34.7%. Under `CN1CCc2nc(C3CCCCN3Cc3ccccc3Cl)ncc2C1` (stereo not drawn) stands 13.5%; under `CCc1ccc(NC(=O)c2n[nH]c(-n3cnnc3)n2)cc1`, 25.9%. For `CCn1cnc(NC(=O)NCC2CCS(=O)(=O)CC2)n1`, the INHIBITION was 4.12%. Regarding `CC(C)NC(=O)C1CN(C(=O)Cc2ccccc2)CC12CCOCC2` (stereo not drawn), the INHIBITION is given as 53.4%. Regarding `CC(=O)c1ccc(NC(=O)c2ccc3c(c2)C2(CCCCC2)CN3)cc1`, the INHIBITION was found to be 64.7%. Turning to `O=S(=O)(c1cccs1)N1CC[C@H]2[C@H]1CCN2CC1CC1`, the INHIBITION was determined as 2.58%. On to `CCN(C)CC1CCN(C(=O)Nc2ccc(-c3csnn3)cc2)C1` (stereo not drawn), for which the INHIBITION is recorded as -32.3%. In the case of `Cc1nc[nH]c1C(=O)NCc1cccnc1N(C)C1CCCCC1`, the INHIBITION is 26.8%.

Turning to `COCC1COCCC12CCN(C(=O)COc1ccccc1C)CC2` (stereo not drawn), the INHIBITION was 0.542%. Under `Cc1ccc(C(=O)N2CC[C@H]3[C@@H]2CCC(=O)N3c2ccccc2)cn1` stands 16.8%; under `CNc1ccnc(N2C[C@@H](C)[C@](O)(C3CCC3)C2)n1`, 30.1%; under `CCOc1ccccc1C(=O)Nc1cccc(C[S+](C)[O-])c1C` (stereo not drawn), 16.645%.

On to `CNS(=O)(=O)Cc1cccc(CNc2ccc(Cl)cn2)c1`, for which the INHIBITION is recorded as 45.2%. Turning to `Cn1c(C2CC2)nc2cc(NC(=O)C3CCOC3)ccc21` (stereo not drawn), the INHIBITION turned out to be -5.69%. Under `Cn1ncc2c1CCCN(C(=O)C1CC1)C2` stands 24.69%. For the compound `O=C(c1ccc2[nH]cnc2c1)N1CCC(COc2ccccn2)CC1`, the INHIBITION was found to be 32.3%. Under `Cc1nn(Cn2ccc(C(=O)N3CCCCCC3)n2)c(C)c1Cl` stands 26.9%; under `Cc1cnn(C2CCCN(C(=O)c3ccc(N4CCCC4)nc3)C2)c1` (stereo not drawn), 19.6%; under `CCc1nnc(C(C)N(C)Cc2c(C)nn(-c3ccccc3)c2C)o1` (stereo not drawn), -77.1%. Under `Cc1ncccc1Oc1cncc(C2CCCN2Cc2cncn2C)n1` (stereo not drawn) stands 32.8%; under `CC(NC(=O)NCCCc1n[nH]c(N)c1C#N)c1cccs1` (stereo not drawn), 58.2%. Turning to `Cc1c(Br)cnn1CCC(=O)N(C)Cc1c(Cl)cnn1C`, the INHIBITION turned out to be 32.2%. Under `O=C1CN(S(=O)(=O)c2ccc(F)cc2)CC(O)CN1CC1CC1` (stereo not drawn) stands 4.07%; under `CCC(=O)N1CCCN(Cn2nc(C)c(Br)c2C)CC1`, 56.1%.

Take `Clc1snnc1CN1CCCC1Cn1cccn1` (stereo not drawn): the INHIBITION is -36.1%.

Regarding `Cc1csc(CN(C)C(C)C(=O)N2CCc3ccccc3C2)n1` (stereo not drawn), the INHIBITION is listed as 38%. Under `CNC(=O)NC(C)c1nc(-c2ccc(Br)cc2)no1` (stereo not drawn) stands 47.8%; under `O=C(NC[C@H]1OC[C@@H](NC2CCCC2)[C@@H]1O)C1CCCC1`, 30.5%.

Take `CC(=O)N(C)Cc1ccccc1NCc1c(C)cccc1C`: the INHIBITION amounted to 50.2%. The figure for `CO[C@H]1CC[C@H]2[C@H]1OCCN2C(=O)c1ccc(C)nc1` is -6.39%. Regarding `Cc1noc(C)c1CC(=O)N1CCCC(Cc2ccccn2)C1` (stereo not drawn), the INHIBITION worked out at -0.6%. `Cc1nc(N2CCN(C)CC2)ncc1C(=O)N1CCN(C)CC1`: the INHIBITION is 23%. Under `O=C(CO)N1CCCC(N2CCN(c3ccccc3F)CC2)C1` (stereo not drawn) stands 65.6%; under `O=C(NCc1ccccc1)N1CCC(Oc2ncccc2Cl)CC1`, 22.2%. For the compound `O=C(c1cccc(N2CCCC2=O)c1)N1CCCC(n2cccn2)C1` (stereo not drawn), the INHIBITION came to -21.35%. Under `O=C1CC2(CCN(Cc3ccccn3)C2)CN1c1cncnc1` (stereo not drawn) stands -3.41%.
